Screens from PubChem BioAssay.
Only some compounds are listed: those with a hit (about 3.6% of all), similar ones and a draw of the others.
ERb coact inh – inhibitors of ERβ-SRC1 coactivator interaction, primary screen, biochemical, TR-FRET, ERβ LBD, SRC-1 peptide; TR-FRET ER-beta LBD / SRC1-Cy5 peptide binding; receptor agonist-loaded with 1 µM estradiol; Estrogen receptor beta (Homo sapiens), Q92731; inhibition, % at 25.6 µM; AID 633, 2007; 1.3% of 86,000 active;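 active = compounds whose percent inhibition of the receptor-coactivator binding signal exceeds about 50% in the single-dose screen, limit read from the data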
Target sequence (Q92731 whole entry, looked up, the tested form may be a part): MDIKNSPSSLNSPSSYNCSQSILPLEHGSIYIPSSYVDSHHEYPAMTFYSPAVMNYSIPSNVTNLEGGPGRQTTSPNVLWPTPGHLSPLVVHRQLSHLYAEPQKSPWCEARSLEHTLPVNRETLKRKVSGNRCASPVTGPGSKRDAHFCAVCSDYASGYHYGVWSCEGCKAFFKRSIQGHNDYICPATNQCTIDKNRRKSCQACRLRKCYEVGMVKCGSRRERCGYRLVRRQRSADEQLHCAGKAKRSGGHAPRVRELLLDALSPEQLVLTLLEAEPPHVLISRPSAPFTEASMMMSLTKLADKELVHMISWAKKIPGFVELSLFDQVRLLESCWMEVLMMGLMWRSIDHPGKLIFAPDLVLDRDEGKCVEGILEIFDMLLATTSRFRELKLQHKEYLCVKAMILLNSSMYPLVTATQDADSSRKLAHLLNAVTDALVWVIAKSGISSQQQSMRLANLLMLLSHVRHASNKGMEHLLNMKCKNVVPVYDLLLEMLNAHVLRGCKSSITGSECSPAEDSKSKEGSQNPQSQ
Calb biofilm kill – clotrimazole potentiators killing Candida biofilms, primary screen, with clotrimazole, Alamar Blue. C. albicans biofilm + clotrimazole. inhibition, % at 6 µM. 0.14% of 85,000 active;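 active = inhibition above 20%; inactive = inhibition below 20%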;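 also: preformed 24 hr biofilms exposed to compound for 48 hr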
ERa SRC1 pot – enhancers of ERα–SRC-1 coactivator binding, primary screen, biochemical, TR-FRET, ERα LBD, low estradiol; 1.3% of 86,000 active; TR-FRET ERalpha-LBD/SRC-Cy5 coactivator binding, 2 h; 100 = basal binding, no effect; coactivator binding (% of control), % at 25.6 µM; AID 639, 2007; in the data active = activity above about 200%;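 also: binding measured in presence of low estradiol as agonist stimulus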
ERa SRC1 inh – ERα–SRC-1 coactivator interaction inhibitors, primary screen, biochemical, TR-FRET, ERα LBD, estradiol-bound; inhibition, % at 25.6 µM; 1.7% of 86,000 active; AID 629, 2007; Estrogen receptor (Homo sapiens), P03372; TR-FRET ER-alpha LBD / SRC-1 peptide; in the data active = inhibition above about 50%
Smad3 inh – Smad3/FoxH1 peptide binding inhibitors, primary screen, biochemical, TR-FRET; Mothers against decapentaplegic homolog 3 (Homo sapiens), P84022; TR-FRET Smad3/Dy647-FoxH1 peptide binding, europium anti-His; inhibition, % at 25 µM; 0.29% of 88,000 active; AID 630, 2007;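 active = compounds that reduce the energy-transfer binding signal between the protein and its labelled peptide by more than half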
Large screens that a line does not name were inactive; [ ] = remark or other dose.

CCOc1ccc(-n2nc3ccc(NC(=O)c4ccc5c(c4)OCCO5)cc3n2)cc1	none
Cc1ccc(S(=O)(=O)c2c(N)n(/N=C/c3ccco3)c3nc4ccccc4nc23)cc1	none
COc1ccc(-c2nnc(SCC(=O)c3cccs3)o2)cc1	none
CCc1c(C)nc(SCC(=O)c2cccs2)c(C#N)c1C	ERb coact inh 53
O=C(CSc1ccc2nnc(-c3cccs3)n2n1)N1CCOCC1	none
O=C(Nc1ccc(N2CCCC2)cc1)C(c1ccccc1)c1ccccc1	ERa SRC1 inh 60.0
Cn1cnc2cc(NC(=O)c3ccco3)ccc21	none
CSc1cccc(NC(=O)CN(c2ccccc2)S(=O)(=O)N(C)C)c1	ERa SRC1 inh 50
CCOc1ccc(Cn2nnc(C(=O)NCc3ccc(OC)cc3)c2N)cc1	ERa SRC1 pot 227.7
CCN1CCC(C(N)=O)CC1	ERb coact inh 51
N#CC1=C(SCC(=O)NC2CC2)NC(=O)C(C#N)C12CCCCC2 (centres undefined)	none
Cc1ccccc1Nc1nc(N)nc(CSc2nc3ccccc3c(=O)n2CCCO)n1	none
COc1ccc(OCC(=O)Nc2ccccc2O)cc1	Calb biofilm kill 82
Cc1cc(=O)[nH]c(SCC(=O)Nc2nc3c(s2)CCCC3)n1	ERb coact inh 77.8 (no result: Calb biofilm kill)
O=C(O)C1Nc2c(C(=O)N3CCOCC3)cccc2C2C=CCC12 (centres undefined)	ERb coact inh 82, ERa SRC1 inh 70
Cc1nc2c(c(=O)n1Cc1ccccc1Cl)c1nc3ccccc3nc1n2Cc1ccco1	none
CN1CCN(Cc2c(O)ccc3occ(C(=O)c4ccccc4)c23)CC1	none
CCOC(=O)N1CCC(N2Cc3cccc(C(=O)N4CCN(C5CCCCC5)CC4)c3C2=O)CC1	none
COc1ccc(OC)c(NC(=O)C2CCCN(S(=O)(=O)c3c(C)noc3C)C2)c1 (centres undefined)	none
O=C(O)c1c[nH]c2cc(OCc3ccccc3)ccc2c1=O	none (no result: ERb coact inh, Calb biofilm kill, ERa SRC1 pot, ERa SRC1 inh)
c1coc(-c2nc3ccccc3nc2-c2ccco2)c1	ERb coact inh 93.2[fluorescence artefact?], ERa SRC1 inh 83.7[fluorescence artefact?]
O=C(Nc1ccccc1)c1sc2cc(C(F)(F)F)cnc2c1-c1cccs1	ERa SRC1 pot 210[fluorescence artefact?]
CC(=O)C(C(C)=O)c1c(Cl)c(O)c(O)c2c(C(=O)c3ccccc3)coc12	ERb coact inh 55.2[fluorescence artefact?]
CCOC(=O)c1cc2ccccc2n1CCN(CC)CC	ERa SRC1 inh 52.0
O=C(NCc1ccco1)c1ccc(Cn2c(=O)c3sccc3n(Cc3cccc(F)c3)c2=O)cc1	ERa SRC1 inh 57.3[fluorescence artefact?]
C/C(N[O-])=C(\C)[N+]([O-])=[Fe].CC(=N\[O-])/C(C)=N/[O-].[NH2-].c1c[nH+]c[n-]1	Smad3 inh 72.2 (no result: ERb coact inh, Calb biofilm kill, ERa SRC1 pot, ERa SRC1 inh)
Cc1ccc2c(c1)SC1=NC(c3ccccc3)(C(F)(F)F)NC(=O)N12 (centres undefined)	none
CS(=O)(=O)N(CC(=O)N1CCCCC1)c1sc2c(c1C#N)CCCC2	none
O=C(Nc1nc(-c2nc3ccccc3s2)cs1)C1COc2ccccc2O1 (centres undefined)	ERa SRC1 inh 67.7
O=C(CSC1=NCCS1)NC1CCCC1	none
CCOC(=O)c1cnc(SCC(=O)Nc2nc(C)c(C)s2)nc1N	none
COc1ccc(-c2cc3nc4c(c(N5CCC6(CC5)OCCO6)n3n2)CCCC4)cc1	none
O=C(CSc1nnc(CNC(=O)c2c(F)cccc2Cl)o1)Nc1ccc2c(c1)OCCO2	none
O=C(CSc1nc2ccccc2o1)NC(=O)NCc1ccco1	none
CC(=O)OC(C(=O)NCc1ccco1)c1ccncc1 (centres undefined)	none
C[C@@H](N)/C(N)=N\O	none (no result: ERb coact inh, Calb biofilm kill, ERa SRC1 pot, ERa SRC1 inh)
NC(=O)COc1ccc(C2c3c(oc4ccccc4c3=O)C(=O)N2CC2CCCO2)cc1 (centres undefined)	ERb coact inh 70, ERa SRC1 inh 70, Smad3 inh 77
N#Cc1c(N)nc(SCc2ccccn2)c(C#N)c1-c1cccs1	ERa SRC1 pot 373[fluorescence artefact?]
NC(=O)c1c(NC(=O)c2cccs2)sc2c1CCCCCC2	ERa SRC1 inh 60
Cc1nn(Cc2ccc(Cl)cc2)c(C)c1NC(=O)c1cc(-c2ccc3c(c2)OCO3)on1	ERa SRC1 inh 70[fluorescence artefact?]
COc1ccc2c(c1)c(=O)oc1cc(OCC(=O)N3CCC(C)CC3)ccc12	ERb coact inh 60, ERa SRC1 inh 59
CC(=O)N(C(C)=O)c1c(C#N)c(C)n(-c2ccccc2)c1C(=O)c1ccccc1	ERa SRC1 inh 68
COc1ccc(N2CCN(C(=O)CCCn3c(=O)[nH]c4ccsc4c3=O)CC2)cc1	ERb coact inh 75
N#CC1=C(SCC(=O)Nc2cccc3cccnc23)NC(=O)C(C#N)C12CCCCC2 (centres undefined)	ERb coact inh 51, ERa SRC1 inh 66[fluorescence artefact?]
O=C(NCCO)c1ccc2nc(-c3ccco3)c(-c3ccco3)nc2c1	ERb coact inh 86.6[fluorescence artefact?], ERa SRC1 inh 64.3
CCCn1c(=O)c2ccccc2n2c(SCc3cc(=O)n4ccsc4n3)nnc12	ERa SRC1 inh 50.4
COc1ccc(-c2nc3c(c(=O)[nH]c(=O)n3Cc3ccccc3)n2C)cc1	ERa SRC1 pot 270[fluorescence artefact?]
COc1ccc(/C=N/NC(=O)CCc2c(C)n[nH]c2C)cc1O	none
CCOC(=O)c1c(N)sc(C(O)(C(F)(F)F)C(F)(F)F)c1-c1ccccc1	Calb biofilm kill 82.2
COCCCNC(=O)c1c(NC(=O)c2cccs2)sc2c1CCCC2	ERa SRC1 pot 331[fluorescence artefact?]
Cc1cc2cc(CNC(=O)Cc3cccs3)ccc2n1C	none
O=C(Nc1nccs1)c1nc(-c2ccccc2)n(-c2ccccc2)n1	ERa SRC1 pot 343
NC1=NC2(CCCCCC2)n2c(nc3ccccc32)N1	ERa SRC1 inh 65[fluorescence artefact?]
Cc1cc(C)n(C(=O)C(C)N2C(=O)c3ccccc3C2=O)n1 (centres undefined)	none
Cc1ccc(C)c(OCCOCCN2CC(C)OC(C)C2)c1C (centres undefined)	none
C/C(N)=C(/C#N)C(=O)CSc1nnc(Nc2c(C)cccc2C)s1	ERb coact inh 92.6[fluorescence artefact?], ERa SRC1 inh 86.7[fluorescence artefact?]
Cc1ccc(C)c(-c2nnc(OCC(=O)Nc3cc(C)on3)c3ccccc23)c1	none
CN(C)S(=O)(=O)N(CC(=O)Nc1ccccc1C(F)(F)F)c1ccccc1	ERa SRC1 inh 70[fluorescence artefact?]
O=C1NC(=O)C(c2cn(-c3ccccc3)nc2-c2ccc(F)cc2)N1 (centres undefined)	none
COc1ccc2nc(NC(=O)c3cc(C)oc3C)sc2c1	ERa SRC1 pot 207.7
O=C(NC1CCCC1)c1ccc2nc[nH]c2c1	none
CC(=O)N1CCN(c2nc3cc4c(cc3nc2NS(=O)(=O)c2ccccc2)OCCO4)CC1	none
O=C(Nc1cc(C(F)(F)F)ccc1N1CCOCC1)C1Cc2ccccc2CN1C(=O)c1ccco1 (centres undefined)	ERb coact inh 55, ERa SRC1 inh 91[fluorescence artefact?]
